This passage reports growth inhibition results from PubChem BioAssay (NCI).

Molecules are shown by their SMILES. Compounds without any hit were thinned out: in the full panel of roughly 79,000, 15% have a hit. Unmarked numbers belong to inactive results. Activity calls are given as the source filed them. No stated cut-off is given here; in the data, active means growth inhibition above about 70%; inactive means the rest.

A short description of assay [1]: NCI Yeast Anticancer Drug Screen. Data for the rad50 strain (AID 155).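 Further: 0% = growth of vehicle-only cultures of the same strain.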 The following applies: S. cerevisiae rad50 strain growth inhibition, stronger effect = higher value. Put shortly:
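Relative growth inhibition (compound vs vehicle) was measured in yeast with a defined repair-gene alteration.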

Assay [2] can be described thus: NCI Yeast Anticancer Drug Screen. Data for the mec2-1 strain (AID 157). The following applies: S. cerevisiae mec2-1 strain, stronger effect = higher value. Put shortly: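 Cells of the genetically defined mec2-1 yeast strain are incubated with test compound. Inhibition of growth is calculated against vehicle-treated controls.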
The nature of assay [3]: NCI Yeast Anticancer Drug Screen. Data for the sgs1 mgt1 strain (AID 161).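 Further: 0% = growth of cultures given vehicle only.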 The following applies: S. cerevisiae sgs1 mgt1 strain, stronger effect = higher value. Put shortly:
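Test agents were incubated with a DNA-repair-mutant yeast strain. Growth was then read and compared against vehicle-treated controls.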

A short description of assay [4]: NCI Yeast Anticancer Drug Screen. Data for the cln2 rad14 strain (AID 165).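 Further: 0% = growth equal to vehicle treated cultures.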 The following applies: S. cerevisiae cln2 rad14 strain, stronger effect = higher value. Put shortly:
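The screen exposed genetically defined yeast (cln2 rad14) to test compounds and scored growth inhibition relative to vehicle-treated controls.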

Assay [5] in a line: NCI Yeast Anticancer Drug Screen. Data for the bub3 strain (AID 167). The following applies: S. cerevisiae bub3 mutant strain, stronger effect = higher value. Put shortly: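 Screening used yeast with an engineered genetic alteration affecting cell cycle control. Compound-exposed cultures were compared with vehicle cultures, and reduced growth was taken as inhibition.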
Assay [6] is described as follows: NCI Yeast Anticancer Drug Screen. Data for the mlh1 rad18 strain (AID 175). As to conditions: S. cerevisiae mlh1 rad18 strain growth inhibition, stronger effect = higher value. Put shortly: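 Compound-treated yeast growth, normalised to vehicle controls. Strain bears defined DNA repair mutations.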
[7] abbreviates: at 5.0 µM (retest, dose inferred, filed as 0.5).
[8] abbreviates: at 50.0 µM (retest, dose inferred, filed as 5.0).

Take `CCC(CC)COC(=O)c1ccc(O)c(O)c1`: the growth inhibition in assay [1] (setting [7]) was -6%; in assay [1] (setting [8]) it was 91% (active); in assay [1] (at 50.0 µM), 98.8% (active); in assay [2] (setting [7]) it was -5%; in assay [2] (setting [8]), 72% (active); in assay [2] (at 50.0 µM), 99.2% (active). Moreover, the growth inhibition is -2% in assay [3] (setting [7]); 91% (active) in assay [3] (setting [8]); 48.1% in assay [3] (at 50.0 µM); -14% in assay [4] (setting [7]); 98% (active) in assay [4] (setting [8]); 99.1% (active) in assay [4] (at 50.0 µM). The growth inhibition in assay [5] (setting [7]) is 1%; in assay [5] (setting [8]), 99% (active); in assay [5] (at 50.0 µM), 99.1% (active); in assay [6] (setting [7]) it was -6%; in assay [6] (setting [8]), 99% (active); in assay [6] (at 50.0 µM) it was 98.9% (active).

In the case of `COc1nc(Nc2ccc(/C=C/c3ccc(Nc4nc(OC)nc(N(CCO)CCO)n4)cc3S(=O)(=O)O)c(S(=O)(=O)O)c2)nc(N(CCO)CCO)n1`, the growth inhibition was -4% in assay [1] (setting [7]); 53% in assay [1] (setting [8]); 14.2% in assay [1] (at 50.0 µM); -4% in assay [2] (setting [7]); 37% in assay [2] (setting [8]); 58.9% in assay [2] (at 50.0 µM). Also, the growth inhibition in assay [3] (setting [7]) was -3%; in assay [3] (setting [8]), 51%; in assay [3] (at 50.0 µM), 45.8%; in assay [4] (setting [7]) it was -1%; in assay [4] (setting [8]), 17%; in assay [4] (at 50.0 µM), 5.8%. The growth inhibition is -4% in assay [5] (setting [7]); 28% in assay [5] (setting [8]); 3.2% in assay [5] (at 50.0 µM); 0% in assay [6] (setting [7]); 49% in assay [6] (setting [8]); 80.4% (active) in assay [6] (at 50.0 µM).

Take `CC(=O)Nc1nnc(C)s1`: the growth inhibition in assay [1] (setting [7]) was 0%; in assay [1] (setting [8]), -3%; in assay [1] (at 50.0 µM) it was 4.25%; in assay [2] (setting [7]), 0%; in assay [2] (setting [8]), -3%; in assay [2] (at 50.0 µM), -11.8%. In addition, the growth inhibition in assay [3] (setting [7]) is -2%; in assay [3] (setting [8]), -5%; in assay [3] (at 50.0 µM) it was -4.4%; in assay [4] (setting [7]) it was -3%; in assay [4] (setting [8]), 6%; in assay [4] (at 50.0 µM), 13%. The growth inhibition was 1% in assay [5] (setting [7]); 1% in assay [5] (setting [8]); -19.3% in assay [5] (at 50.0 µM); 1% in assay [6] (setting [7]); -3% in assay [6] (setting [8]); -18.8% in assay [6] (at 50.0 µM).

`Cc1cc2nc(CS)[nH]c2cc1C`: the growth inhibition in assay [1] (setting [7]) is -13%; in assay [1] (setting [8]) it was 41%; in assay [1] (at 50.0 µM), 66.3%; in assay [2] (setting [7]) it was 4%; in assay [2] (setting [8]) it was 44%; in assay [2] (at 50.0 µM) it was 51.9%. The growth inhibition in assay [3] (setting [7]) was 15%; in assay [3] (setting [8]), 70% (active); in assay [3] (at 50.0 µM), 70.8% (active); in assay [4] (setting [7]), 31%; in assay [4] (setting [8]) it was 51%; in assay [4] (at 50.0 µM), 43.2%. Also, the growth inhibition in assay [5] (setting [7]) was 26%; in assay [5] (setting [8]), 85% (active); in assay [5] (at 50.0 µM), 55.9%; in assay [6] (setting [7]) it was -13%; in assay [6] (setting [8]), 61%; in assay [6] (at 50.0 µM) it was 44.2%.

`C[CH2][Sn]([CH2]C)([O]C(=O)c1cccc(OC)c1)[O][Sn]([CH2]C)([CH2]C)[O]C(=O)c1cccc(OC)c1`: the growth inhibition is 31% in assay [1] (setting [7]); 69% in assay [1] (setting [8]); 59.5% in assay [1] (at 50.0 µM); 30% in assay [2] (setting [7]); 79% (active) in assay [2] (setting [8]); 39.2% in assay [2] (at 50.0 µM). The growth inhibition was 36% in assay [3] (setting [7]); 76% (active) in assay [3] (setting [8]); 37.5% in assay [3] (at 50.0 µM); 30% in assay [4] (setting [7]); 58% in assay [4] (setting [8]); 40.8% in assay [4] (at 50.0 µM). In addition, the growth inhibition is 30% in assay [5] (setting [7]); 86% (active) in assay [5] (setting [8]); 37.5% in assay [5] (at 50.0 µM); 40% in assay [6] (setting [7]); 74% (active) in assay [6] (setting [8]); 56.5% in assay [6] (at 50.0 µM).

`CC(=O)Nc1ccc2c(c1)[nH]c(=O)c1cc(Cl)ccc12`: the growth inhibition in assay [1] (setting [7]) was 60%; in assay [1] (setting [8]), 96% (active); in assay [1] (at 50.0 µM) it was 82.8% (active); in assay [2] (setting [7]) it was 18%; in assay [2] (setting [8]), 63%; in assay [2] (at 50.0 µM) it was -1.45%. Also, the growth inhibition in assay [3] (setting [7]) is 12%; in assay [3] (setting [8]) it was 72% (active); in assay [3] (at 50.0 µM), 7.25%; in assay [4] (setting [7]) it was -20%; in assay [4] (setting [8]) it was 76% (active); in assay [4] (at 50.0 µM), 0.95%. Further, the growth inhibition was 4% in assay [5] (setting [7]); 7% in assay [5] (setting [8]); -7.95% in assay [5] (at 50.0 µM); 29% in assay [6] (setting [7]); 91% (active) in assay [6] (setting [8]); 35.5% in assay [6] (at 50.0 µM).

`O=C1/C(=C/c2ccccc2)CCCc2ccccc21`: the growth inhibition in assay [1] (setting [7]) was -2%; in assay [1] (setting [8]) it was 28%; in assay [1] (at 50.0 µM), 59.8%; in assay [2] (setting [7]), 7%; in assay [2] (setting [8]) it was 62%; in assay [2] (at 50.0 µM), 49.5%. Moreover, the growth inhibition in assay [3] (setting [7]) was 14%; in assay [3] (setting [8]), 79% (active); in assay [3] (at 50.0 µM), 86% (active); in assay [4] (setting [7]) it was -10%; in assay [4] (setting [8]) it was 14%; in assay [4] (at 50.0 µM) it was 19.7%. Besides, the growth inhibition in assay [5] (setting [7]) is 10%; in assay [5] (setting [8]) it was 75% (active); in assay [5] (at 50.0 µM), 74.8% (active); in assay [6] (setting [7]), 10%; in assay [6] (setting [8]), 73% (active); in assay [6] (at 50.0 µM) it was 75% (active).

As for `CCCCCCC(=O)CC(SCCN)c1ccccc1Cl` (configuration not stated), the growth inhibition is 9% in assay [1] (setting [7]); 52% in assay [1] (setting [8]); 99.2% (active) in assay [1] (at 50.0 µM); -5% in assay [2] (setting [7]); 56% in assay [2] (setting [8]); 99.4% (active) in assay [2] (at 50.0 µM). The growth inhibition was -12% in assay [3] (setting [7]); 48% in assay [3] (setting [8]); 99.2% (active) in assay [3] (at 50.0 µM); 12% in assay [4] (setting [7]); 99% (active) in assay [4] (setting [8]); 98.3% (active) in assay [4] (at 50.0 µM). In addition, the growth inhibition in assay [5] (setting [7]) was -5%; in assay [5] (setting [8]) it was 99% (active); in assay [5] (at 50.0 µM), 98.9% (active); in assay [6] (setting [7]) it was 1%; in assay [6] (setting [8]), 55%; in assay [6] (at 50.0 µM) it was 98.8% (active).

Regarding `CC[n+]1c(/C=C/c2cc(C(=O)OC)n3c2sc2ccccc23)sc2ccccc21`, the growth inhibition in assay [1] (setting [7]) is 43%; in assay [1] (setting [8]), 99% (active); in assay [1] (at 50.0 µM), 99% (active); in assay [2] (setting [7]), 38%; in assay [2] (setting [8]), 99% (active); in assay [2] (at 50.0 µM), 99.2% (active). Moreover, the growth inhibition in assay [3] (setting [7]) is 3%; in assay [3] (setting [8]), 99% (active); in assay [3] (at 50.0 µM) it was 99.2% (active); in assay [4] (setting [7]), 25%; in assay [4] (setting [8]), 99% (active); in assay [4] (at 50.0 µM), 98.4% (active). In addition, the growth inhibition is 49% in assay [5] (setting [7]); 99% (active) in assay [5] (setting [8]); 98.6% (active) in assay [5] (at 50.0 µM); 61% in assay [6] (setting [7]); 99% (active) in assay [6] (setting [8]); 98.8% (active) in assay [6] (at 50.0 µM).
